# Screening data deposited in PubChem by National Center for Advancing Translational Sciences (NCATS).
# Shiga inhibitor = blocks Shiga toxin action in Vero cells; actives 9.2% (n = 290,000); Vero cells, Shiga toxin protein synthesis inhibition reporter; inhibition, % at 38.7 µM; AID 2315; in the data active = inhibition mostly above about 28%, no sharp cut-off; inactive = mostly below about 43%; also: 0% is about no effect
# LmPK inhibitor = LmPK (Leishmania mexicana) enzyme inhibition. Q27686. purified LmPK, Kinase-Glo ATP luminescence, 1 h. Potency, µM (highest dose often 57.5 µM), for inactives: at the top dose activity change, negative = inhibition, most hits filed as inhibitors. actives 0.37% (n = 290,000). AID 1721; also: potency is read from the fitted curve at half-maximal effect; % is scaled to controls: 0 for no effect and ±100 for the full control effect
# Target sequence (Q27686 whole entry, looked up): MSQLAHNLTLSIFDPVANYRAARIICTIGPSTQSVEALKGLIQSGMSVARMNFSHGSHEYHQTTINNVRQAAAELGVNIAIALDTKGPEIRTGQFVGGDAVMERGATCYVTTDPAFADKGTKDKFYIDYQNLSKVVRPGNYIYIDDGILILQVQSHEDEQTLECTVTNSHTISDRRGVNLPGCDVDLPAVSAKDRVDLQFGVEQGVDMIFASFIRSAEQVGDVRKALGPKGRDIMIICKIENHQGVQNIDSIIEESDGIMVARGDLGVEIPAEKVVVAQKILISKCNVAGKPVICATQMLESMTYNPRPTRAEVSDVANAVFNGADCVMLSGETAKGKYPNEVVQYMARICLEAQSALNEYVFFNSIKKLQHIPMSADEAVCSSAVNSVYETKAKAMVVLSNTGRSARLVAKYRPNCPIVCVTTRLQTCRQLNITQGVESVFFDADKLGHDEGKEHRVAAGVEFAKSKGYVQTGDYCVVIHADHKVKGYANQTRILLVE
#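 Purified LmPK (0.1 nM) converted ADP (0.1 mM) to ATP with PEP (0.5 mM) in imidazole buffer pH 7.2 with KCl and MgCl2, 1 h at room temperature. ATP was read by Kinase-Glo luminescence; data normalized to uninhibited and no-enzyme controls.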
# RE007 growth inh = less growth of the S. pombe RE007 Vpr strain. Potency, µM (top dose mostly 92.2 µM), inactives show top-dose activity change, negative = less growth, usual class: inhibitors. S. pombe RE007 Vpr strain, BacTiter-Glo ATP luminescence, 24 h. actives 0.21% (n = 360,000). AID 651644; active = well fitted falling curve with a large enough effect; inconclusive = small, poorly fitted or top-dose-only effect; inactive = no such curve, though single readings can be large or run the other way; also: potency is read from the fitted curve at half-maximal effect; % is scaled to controls: 0 for no effect and ±100 for the full control effect; nearly all actives have a fitted effect of over 50% in size
#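 Fission yeast strain RE007, carrying one chromosomally integrated HIV-1 vpr copy, was seeded at OD 0.01 in PMG+AL medium with 23 nL pinned compound. After 24 h at 30 °C and 99% humidity, viability was read by BacTiter-Glo luminescence.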
# TbPYK inhibitor = T. brucei pyruvate kinase inhibition; Q57TT1; TbPYK enzyme, Kinase-Glo Plus ATP luminescence, 45 min; actives 0.12% (n = 410,000); AID 624173; Potency, µM (titrated, usually from 76.8 µM), for inactives: at the highest dose activity, negative = inhibition, most hits filed as inhibitors; also: potency is read from the fitted curve at half-maximal effect; % is scaled to controls: 0 for no effect and ±100 for the full control effect; nearly all actives have a fitted effect of over 50% in size
#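 ADP (130 uM final) triggers the TbPYK reaction after compound addition; incubation is 45 min at room temperature. Kinase-Glo Plus is then added and luminescence imaged. Normalized data are fitted to concentration-effect curves.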
# Cycloheximide cs = counter-screen hit for Shiga toxin inhibitors, cycloheximide. cell reporter, cycloheximide protein synthesis inhibition counterscreen. max response, %. actives 12% (n = 300,000); in the data active = max response mostly above about 13%, no sharp cut-off; inactive = mostly below about 14%; also: read at 38.3 µM for the half of the compounds with a filed dose; 0% is about no effect
# FBPA Giardia inh = blocks Giardia fructose-bisphosphate aldolase activity. Potency, µM (series often up to 59.6 µM), for the others: top-dose activity, negative = inhibition, actives largely listed as inhibitors. actives 0.71% (n = 290,000). purified Giardia FBPA. A8B2U2; also: potency is read from the fitted curve at half-maximal effect; % is scaled to controls: 0 for no effect and ±100 for the full control effect; nearly all actives have a fitted effect of over 55% in size
#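 Giardia FBPA (40 nM reagent) was preincubated 10 min at RT with compound (up to 57.5 uM final), then substrate plus GAPDH/TPI/NAD/arsenate coupling system with diaphorase/resazurin was added; resorufin fluorescence (525/598 nm) was read after 20 min.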
# The depositor's hits bear a star; ? = inconclusive; / = no result given; + = active, no number. Many of the other results were omitted from the sample, so hits are more common in it than they were. Unless noted, calls follow the shape of the dose curve; as a rule, active = well fitted curve in the direction sought with a large enough effect; inconclusive = small, poorly fitted or top-dose-only effect, or another doubt; inactive = no such curve, though single readings can be large; an effect the other way counts as inactive or inconclusive.
SMILES,Shiga inhibitor,LmPK inhibitor,RE007 growth inh,TbPYK inhibitor,Cycloheximide cs,FBPA Giardia inh
C/C(=N\NC(=O)c1c(Cl)cnn1C)c1cccc(NC(=O)COc2ccccc2)c1,24,4%,-27%,2%,16*,-1%
Cc1ccc(NC(=O)CSc2nnc(CNC(=O)c3ccco3)n2C)cc1C,/,/,-7%,-6%,/,/
CC(=O)Nc1ccc2nc(NC(=O)CCc3ccccc3)sc2c1,56*,0%,6%,1%,27*,-1%
COc1ccc(CC(=O)Nc2cc(-c3nc4cccnc4s3)ccc2C)cc1,/,/,/,-2%,/,/
c1cncc(-c2nc3ccccc3o2)c1,39,-14%,-10%,-7%,21*,-2%
CCN(CC)c1ccc(/C=N/NC(=O)c2c(Cl)cnn2C)c(O)c1,56*,0%,?,0%,44*,14%
O=C(NCc1ccccc1)c1ccc(C(=O)NCc2ccccc2)cc1,/,/,-5%,3%,/,/
CC(=O)Nc1ccc(NC(=O)Nc2ccccc2)cc1,64*,-1%,-4%,-5%,25*,-7%
COc1cccc(NC(=O)c2oc3ccccc3c2NC(=O)c2ccc(OC(C)C)cc2)c1,/,/,/,0%,/,/
CCc1cc(CNC(=O)CCc2nnc(Cc3cccc(C)c3)o2)on1,71*,-2%,5%,-2%,8,1%
O=C(NCc1ccc2c(c1)OCO2)C1CCCCC1,42*,-8%,1%,3%,13*,5%
O=C(c1ccc(Cl)c([N+](=O)[O-])c1)N1CCN(C(=O)c2ccco2)CC1,-21,7%,76%,6%,7,-1%
Cc1nc2nc(-c3ccccc3)cn2nc1C,85*,13µM*,-9%,-23%,28*,1%
CN(C)CCNC(=O)Cc1ccc(NC(=O)N2CCCCc3ccccc32)cc1,/,/,/,-7%,/,/
O=C(COc1ccccc1Cl)Nc1ccc2c(c1)OCO2,71*,3%,13%,6%,42*,1%
CC1(C)CC(=O)C(C=Nc2ccccc2Sc2ccccc2)=C(O)C1,-15,4%,20µM*,-6%,13,-6%
CN(C)CCC1(c2ccc(Cl)cc2)Cc2ccccc2C(=O)O1 (centres undefined),-10,/,/,/,-8,-9%
C=CCOc1ccc(/C=C2/C(=N)N3N=C(CC(=O)N4CCCC4)SC3=NC2=O)cc1OC,-2,7%,1%,5%,-4,-29%
O=C(Nc1ccc(F)c(Cl)c1)c1ccc2c(c1)OCO2,105*,-17%,-29%,3%,51*,-3%
Cc1cc(C)nc(N/N=C/C2=C(N3CCOCC3)C(=C\c3ccc(Cl)cc3)/CC2)n1,10,-1%,-6%,-12%,-3,-13%
O=C(/C=C/c1ccccc1)NCCSCc1ccccc1Cl,-23,4%,17%,-8%,11*,-4%
CC(C)c1cc(C(=O)NCCc2ccccc2)no1,72*,0%,-18%,0%,47*,1%
O=C(NCCc1ccccc1)[C@@H]1CC=C[C@@H]2CCN(C3CCCCC3)C(=O)[C@@H]21,/,/,4%,0%,/,/
Cc1ccccc1CCN1CCCC(CN(C)C(=O)C(=O)c2ccco2)C1 (centres undefined),37,-3%,3%,7%,18*,-13%
O=C(C1CCN(S(=O)(=O)Cc2ccccc2)CC1)N1CCN(c2ccccc2F)CC1,/,/,/,4%,/,/
SMILES,Shiga inhibitor,LmPK inhibitor,RE007 growth inh,TbPYK inhibitor,Cycloheximide cs,FBPA Giardia inh
COc1ccc(N=NC2=C(O)CC(C)(C)CC2=O)c(OC)c1,53*,-1%,6%,4%,19,-2%
COc1ccc(NC(=O)OCC(C)C)cc1OC,50*,-2%,19%,-16%,21*,1%
CCOc1ccccc1NC(=O)CSc1nc2c(oc3ccccc32)c(=O)n1-c1ccc(C)c(C)c1,/,/,/,-7%,/,/
COc1cccc(NC(=O)Cn2c(=O)n(-c3cccc(OC)c3)c(=O)c3sc4ccccc4c32)c1,/,/,/,7%,/,/
O=c1c(S(=O)(=O)c2ccccc2)cn(Cc2cccc(F)c2)c2cc(N3CCOCC3)c(F)cc12,/,/,/,-3%,/,/
CC(=O)c1ccc(N2Cc3ccccc3/C2=N\C(=O)Nc2ccc(Cl)cc2)cc1,33*,1%,6%,7%,43*,3%
O=C(O)CCC/C=C\C[C@@H]1[C@@H](/C=C/[C@@H](O)COc2cccc(C(F)(F)F)c2)[C@H](O)C[C@@H]1O,/,/,/,0%,/,5%
